Out of some 220,000 compounds screened, about 16,000 (7.3%) were called active. Another 25% or so got no clear call; they are omitted. Only a selection was taken, and actives are over-represented in it overall. Values without a mark were called inactive. Calls follow the shape of the dose curve; as a rule, active = well fitted inhibition curve with a large enough effect (not every such curve was filed as active); inconclusive = small, poorly fitted or top-dose-only effect, or another doubt; inactive = no such curve, though single readings can be large or run the other way.
Biological target: Aldehyde dehydrogenase 1A1 (Homo sapiens) (UniProt P00352)
Assay: qHTS Assay for Inhibitors of Aldehyde Dehydrogenase 1 (ALDH1A1);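 as to activity, negative = inhibition: plate controls were no enzyme wells and a reference inhibitor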
Conditions: Purified ALDH1A1, NADH fluorescence, propionaldehyde substrate; series mostly up to 75.3 µM; activity, negative = inhibition: at the top concentration
Potency is read from the fitted curve at half-maximal effect.

Chain of Aldehyde dehydrogenase 1A1 (Homo sapiens) (P00352 whole entry, looked up): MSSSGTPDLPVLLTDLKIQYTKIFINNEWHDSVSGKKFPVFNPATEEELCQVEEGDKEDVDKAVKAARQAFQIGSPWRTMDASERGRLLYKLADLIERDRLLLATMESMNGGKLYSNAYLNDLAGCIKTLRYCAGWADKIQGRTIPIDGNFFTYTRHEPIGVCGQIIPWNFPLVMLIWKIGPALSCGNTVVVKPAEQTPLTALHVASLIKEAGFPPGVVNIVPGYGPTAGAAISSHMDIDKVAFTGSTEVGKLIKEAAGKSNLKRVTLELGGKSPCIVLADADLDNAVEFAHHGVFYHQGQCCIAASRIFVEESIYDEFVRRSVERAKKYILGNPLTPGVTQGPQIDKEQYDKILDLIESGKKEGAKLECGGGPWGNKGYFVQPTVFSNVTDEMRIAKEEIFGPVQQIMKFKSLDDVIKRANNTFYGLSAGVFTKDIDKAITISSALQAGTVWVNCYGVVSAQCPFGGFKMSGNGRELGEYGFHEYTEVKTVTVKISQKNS

Structure (SMILES) | activity, negative = inhibition | Potency
COc1cccc(/C=N/NC(=O)c2cccc([N+](=O)[O-])c2)c1OS(=O)(=O)c1ccc(C)cc1 | -5.06% | 
CC(C)C(O)C1CCN(Cc2nc(Cc3ccccc3Cl)no2)CC1 (stereo not drawn) | -0.592% | 
O=C(NCc1ccc2c(c1)OCO2)C1CCCN(S(=O)(=O)c2cccs2)C1 (stereo not drawn) | -11.1% | 
COC(=O)C1=C(C)N(C)C(=S)NC1c1cc(OC)ccc1OC (stereo not drawn) | 5.5% | 
Oc1ccccc1N1CCN(C(=S)NCc2ccccc2)CC1 | -6.52% | 
CC(=O)N1CC(C)c2scc(C)[n+]2-c2ccccc21 (stereo not drawn) | 15.2% | 
CC(=O)OC(COc1ccc(F)cc1)Cn1cnc2ccccc21 (stereo not drawn) | 5.28% | 
CCN(CC)c1ccc2oc(=O)c(C)nc2c1 |  | 1 µM (active)
CN(C)CCCN(C(=O)COc1ccccc1)c1nc2c(Cl)cccc2s1 | 2.64% | 
Cc1cccc(C)c1NC(=O)CNC(=O)Cc1ccc(Br)cc1 | 7.71% | 
Cn1c2c(c(=O)n(C)c1=O)C1c3ccccc3OCC1C(C)(C)O2 (stereo not drawn) |  | 28.2 µM (active)
CSCCC(NS(=O)(=O)/C=C/c1ccccc1)C(=O)N1CCC(C)CC1 (stereo not drawn) |  | 14.1 µM (active)
O=C1c2ccccc2S(=O)(=O)N1CC(O)Cn1c2ccccc2c2ccccc21 (stereo not drawn) |  | 14.1 µM (active)
O=C(CNC1CCCCC1)NCC1(c2ccccc2)CCCC1 | 3.69% | 
Cc1onc(C(=O)NCc2ccc(F)cc2)c1[N+](=O)[O-] | 17% | 
CCOC(=O)c1ccc(N2C(=O)CC(N(C)Cc3ccccc3)C2=O)cc1 (stereo not drawn) |  | 11.2 µM (active)
COc1cccc(CC(=O)N2CCc3nc(COc4ccccc4)c4c(c3C2)CO[C@@H](C)C4)c1 | 6.69% [at 13.5 µM] | 
Cn1c(=N)n(CC(O)c2cccs2)c2ccccc21 (stereo not drawn) | 7.93% | 
N#Cc1cccc(Nc2c3c(nc4ccccc24)CCCC3)c1 | 2.92% | 
CCOCCCn1c(NN)nc2ccccc2c1=O | 0.593% | 
CC(C)OC(=O)CN1C(=O)C(=O)c2ccccc21 |  | 0.0631 µM (active)

Structure (SMILES) | activity, negative = inhibition | Potency
CCOC(=O)c1sc(NC(=O)CSc2n[nH]c(CC)n2)nc1C | -0.18% | 
O=C(Cc1ccccc1)NNC(=O)C1CCN(c2ncccn2)CC1 | -4.45% | 
CC(C)(C)C(=O)NCCCNc1ccc([N+](=O)[O-])cc1 | -7.51% | 
Cc1ccccc1C1CC(c2cccs2)=NN1S(C)(=O)=O (stereo not drawn) | -3.89% | 
CC(=O)C1C(c2ccc(Cl)cc2)NC(=O)NC1(O)C(F)(F)F (stereo not drawn) | 8.56% | 
O=C(CCC1CCCN(Cc2ccc(O)c(Cl)c2)C1)NCc1ccccc1F (stereo not drawn) | -7.56% | 
O=C(CC(O)(C(F)(F)F)C(F)(F)F)Nc1ccc(Cl)c(Cl)c1 | -4.42% | 
COC(=O)C1=C(C(=O)OC)[C@@H]2N(C)c3ccccc3[C@@]23C[C@@H](C(=O)OC)N(S(=O)(=O)c2ccc(Br)cc2)C3=N1 | 6.9% [at 13.5 µM] | 
CCOC(=O)NCc1ccc2c(c1)OCO2 | 4.82% | 
COc1ccccc1-c1nc(SC)n[nH]1 | 2.27% | 
COc1cccc(N(CC(=O)N2CCc3ccccc3C2)S(C)(=O)=O)c1 | 3.68% | 
Cc1nnc(SCC(=O)N2CCc3ccccc3C2)s1 | -3.58% | 
CCOc1ccc(CCN2C(=O)c3cccnc3C2=O)cc1OCC | 4.81% | 
CSCC(=O)N1CCCC(C(=O)c2cc(F)ccc2F)C1 (stereo not drawn) |  | 10 µM (active)
Fc1cccc2ncnc(OCc3ccccc3)c12 | -1.42% | 
CN1CCN(C(=O)CCc2ncc(C(F)(F)F)cc2Cl)CC1 | 3.64% | 
CC(Oc1ccc(Cl)cc1Cl)C(=O)/C=C/N(C)C (stereo not drawn) | -4.77% | 
Cc1ccc(Oc2ccc(N)cc2)cc1 |  | 17.8 µM (active)
Cc1ccccc1-n1cc(CNC(=O)CC2C(=O)NCCN2C/C=C/c2ccccc2)cn1 (stereo not drawn) | 7.17% | 
CCOC(=O)Cn1c(=O)oc2cc(S(=O)(=O)N(C)Cc3ccco3)ccc21 |  | 15 µM (active)
Cc1ccc2c(c1)N(C(=O)CCC(=O)N1CCc3ccccc3C1)CCO2 |  | 20 µM (active)

Structure (SMILES) | activity, negative = inhibition | Potency
COC(=O)CC1=NN(c2nc(C)cc(C)n2)C(=O)C1 | 2.76% | 
CC(C)CC(=O)NC(=S)Nc1cc(C(=O)O)ccc1Cl | 10.3% | 
CN(CCOc1ccc(Br)cc1)CC(=O)Nc1cccc(S(=O)(=O)NC2=NCCC2)c1 | 5.31% | 
C/C=N/NC(=O)CCCC(=O)N/N=C/C | -8.73% | 
COc1ccc(-c2csc(NC(=O)c3ccc(N4C(=O)CCC4=O)cc3)n2)cc1OC | 5.15% | 
Cn1c(=O)c2c(nc(N/N=C/c3cccs3)n2Cc2ccc(Br)cc2)n(C)c1=O | -4.65% | 
COc1ccccc1NC(=O)CSc1nnc(C)n1CC1CCCO1 (stereo not drawn) | -9.88% | 
COc1ccc(-c2nnc3ccc(SCc4ccccc4)nn23)cc1 | 26.6% | 
Cc1ccccc1NC(=O)NC1(C(=O)N2CCCC2)CCCCC1 | 9.14% | 
O=C(CCC(=O)Nc1ccccc1)N/N=C/c1ccccc1F | 3.78% | 
O=C(O)c1ccc2c3c(cccc13)C(=O)N(OS(=O)(=O)c1ccccc1)C2=O | -18.5% | 
Cc1cc(C)cc(NC(=O)N2CCCCCCC2)c1 | -1.68% | 
COc1ccc(Cl)cc1N(CC(=O)N/N=C/c1ccc(OCC(N)=O)cc1)S(C)(=O)=O | 3.79% | 
COC(=O)CNC(=O)c1ccccc1F | 12.2% | 
CCOC(=O)c1ccc(NC(=O)CSc2nnc(COc3ccccc3OC)n2C)cc1 | -5.96% | 
O=C(Nc1ccc(F)cc1)N1CCN(c2ccc(F)cc2)CC1 | 4.97% | 
CN(C)c1ccc(C(=S)N2CCN(C(=S)Nc3ccc(Cl)cc3)CC2)cc1 | 5.85% | 
CC1(C)C(C=C(Cl)Cl)C1C(=O)N(Cc1ccc(Cl)cc1)C1CCS(=O)(=O)C1 (stereo not drawn) | -1.61% | 
C[C@@H](Nc1nc(-c2ccccc2)nc2c1oc1ccccc12)C(=O)O |  | 7.08 µM (active)
O=C(Nc1ccn(Cc2ccccc2)n1)c1cccc(F)c1 | 5.72% | 
COc1cc(/C=N/N=C(\N)c2nonc2N)cc(OC)c1OC | -1.07% | 

— PubChem BioAssay AID1030 (National Center for Advancing Translational Sciences (NCATS), 2008)
